# Laboratory results as given in PubChem BioAssay (Tox21).
# Records with an inconclusive call do not appear. Active and inactive are the calls of the source. Calls come from the whole dose curve; as a rule, active = well fitted cell-killing curve with a large enough effect in the repeat runs; inconclusive = weak or mixed curves, or effect the other way; inactive = flat fitted curve, though single readings scatter.
# Assay: cAMP Responsive Elements (CRE) small molecule agonists, cell-based qHTS assay: qHTS cell viability counter screen (AID 2060914);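 note: viability read after 3 h of compound exposure; nearly all actives have a fitted effect of over 50% in size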
# Conditions: CRE-bla HEK293T viability, CellTiter-Glo luminescence, 5 h; series mostly up to 92.4 µM; activity change, negative = cytotoxicity: at the top concentration
# Text: National Center for Advancing Translational Sciences [NCATS]
# Division of Preclinical Innovation [DPI]
# U.S. Environmental Protection Agency [EPA]
# National Institutes of Environmental Health Sciences [NIEHS]
# National Toxicology Program [NTP]
# U.S. Food and Drug Administration [FDA]
# CREB (cyclic-AMP Responsive Element Binding Protein) is a cellular transcription factor. It binds to certain DNA sequences called cAMP Responsive Elements (CRE) and regulates the transcription of the genes. […] This cell line can be used to find agonists/antagonists of the cyclic AMP signaling pathway. The activation of the report gene under culture conditions can be detected by fluorescence intensity. This cell line has been used to screen the Tox21 10K compound library to identify agonists that induce oxidative stress. The cytotoxicity of the Tox21 compound library against the CRE-bla cell line was tested in parallel by measuring the cell viability using CellTiter-Glo assay (Promega, Madison, WI) in the same wells.
# Tox21 Assay Protocol Summary:
# CRE-bla Hek 293T cells were suspended in assay medium (DMEM containing 10% dialyzed FBS, 0.1 mM NEAA, 1 mM sodium pyruvate and 25 mM HEPES) and dispensed at 2,000 cells/5 uL /well into 1536-well black wall/clear bottom plates using a Multidrop Combi (ThermoFisher Scientific, Waltham, MA) dispenser. After the assay plates were incubated at 37 C/5% CO2 for 18 hrs, 23 nL of compounds dissolved in DMSO, positive controls or DMSO only was transferred to the assay plate by a pintool workstation (Kalypsys, San Diego, CA). After the plates were incubated at 37 C/5% CO2 for 3 hrs, 1 uL of LiveBLAzer B/G FRET substrate (Invitrogen, Carlsbad, CA) was added to each well using Bioraptr Flying Reagent Dispenser (FRD, Aurora Discovery, San Diego, CA). The plates were incubated at room temperature for 2 h, then fluorescence intensities were measured using an Envision plate reader (PerkinElmer, Shelton, CT) at Excitation 405nm, Emission 460nm and 530nm. The % activity was determined from the ratio of 460nm/530nm. For cell viability readout that measures cytotoxicity, 4 uL /well of CellTiter-Glo reagent was added into the assay plates using Bioraptr FRD. After 30 min incubation at room temperature, the luminescence intensity in the assay plates was measured using a ViewLux (PerkinElmer, Shelton, CT) plate reader.
# % is set by controls: 0 for no effect and ±100 for the full control effect.
SMILES,"activity change, negative = cytotoxicity",Potency
O=[N+]([O-])c1cc(Cl)ccc1Cl,5.43% (inactive),
CCCN(CC)CC1COC2(CCC(C(C)(C)C)CC2)O1 (stereo not given),-1.31% (inactive),
COC(=O)C1(O)c2ccccc2-c2ccccc21,17.1% (inactive),
CC(C)(c1ccccc1)c1ccc(O)cc1,,inactive
CN(N=O)c1ccccc1,,inactive
CCCC[n+]1cccc(C)c1,,inactive
COP(=O)(OC)O/C(C)=C/C(=O)N(C)C,-5.65% (inactive),
CCN(CC)CCO,,inactive
c1ccc(Nc2ccc(Nc3ccccc3)cc2)cc1,-7.89% (inactive),
Cc1[nH]c(=O)n(C(C)(C)C)c(=O)c1Cl,,inactive
Cc1ccccc1C(=O)Nc1cccc(OC(C)C)c1,-19.8% (inactive),
CC(C)(OOC(C)(C)c1ccccc1)c1ccccc1,,inactive
C[Si](Cn1cncn1)(c1ccc(F)cc1)c1ccc(F)cc1,,inactive
CCCCN(CCCC)N=O,,inactive
CC1(C)CC(=O)CC(C)(C)N1[O],0.182% (inactive),
ClCC(Cl)Cl,3.66% (inactive),
CCC1(CC)C(=O)C=CNC1=O,17.2% [at 42.5 µM] (inactive),
ClC(Cl)=C(c1ccc(Cl)cc1)c1ccccc1Cl,-19% (inactive),
CCc1cccc(C)c1N(C(=O)CCl)C(C)COC (stereo not given),,inactive
CCOP(=S)(OCC)SC(CCl)N1C(=O)c2ccccc2C1=O (stereo not given),-7.05% (inactive),

SMILES,"activity change, negative = cytotoxicity",Potency
CCN(CC)C(=O)N[C@@H]1C=C2c3cccc4[nH]cc(c34)C[C@@H]2N(C)C1,6.6% [at 42.5 µM] (inactive),
N#CC(Cl)(Cl)Cl,9.54% (inactive),
[CH3][Sn]([Cl])([Cl])[Cl],,inactive
CCC(C(N)=O)N1CCCC1=O (stereo not given),5.55% [at 42.5 µM] (inactive),
CC(C)(C)c1ccc(CSc2cnn(C(C)(C)C)c(=O)c2Cl)cc1,-17.9% (inactive),
COc1cc(CC(C)N)c(OC)cc1Br (stereo not given),-0.792% (inactive),
CC(C)(C)C(=O)CCl,-3.04% (inactive),
COC(C)(C)CCCC(C)C/C=C/C(C)=C/C(=O)OC(C)C (stereo not given),,inactive
CC(=NC#N)N(C)Cc1ccc(Cl)nc1,-12% (inactive),
NC(=O)OCCCc1ccccc1,15.5% [at 42.5 µM] (inactive),
O=C(O)[C@H](O)[C@@H](O)C(=O)O,-1.29% (inactive),
CCCCn1cc[n+](C)c1.[Cl][Fe-]([Cl])([Cl])[Cl],19.6% (inactive),
CN(C)CCO,,inactive
CC(C)N(C(=O)CCl)c1ccccc1,,inactive
c1ccc2c(c1)Oc1ccccc1O2,,inactive
CC[C@H](N)c1ccccc1,-0.64% (inactive),
CC(=[OH+])/C=C(/C)[O-].CC(=[OH+])/C=C(\C)[O-].CC(=[OH+])/C=C(\C)[O-].[Fe],6.78% (inactive),
Cc1ccc(Cl)c(O)c1,2.97% [at 42.5 µM] (inactive),
CCN,1.08% (inactive),
Brc1c(Br)c(Br)c(Oc2c(Br)c(Br)c(Br)c(Br)c2Br)c(Br)c1Br,4.51% [at 18.9 µM] (inactive),
